Assay outcomes deposited in PubChem BioAssay by National Center for Advancing Translational Sciences (NCATS).
TRPML1 agonist = human mucolipin-1 channel agonism; AID 624414; 410,000 tested, 0.12% active; TRPML1-expressing cells, Ca2+ dye fluorescence, FDSS; activation, % (concentration not given with the values); Q9GZU1; in the data active = activation above about 50%; inconclusive = mostly about 30% to 49%; note: 0% is about no effect
Target sequence (Q9GZU1 whole entry, looked up): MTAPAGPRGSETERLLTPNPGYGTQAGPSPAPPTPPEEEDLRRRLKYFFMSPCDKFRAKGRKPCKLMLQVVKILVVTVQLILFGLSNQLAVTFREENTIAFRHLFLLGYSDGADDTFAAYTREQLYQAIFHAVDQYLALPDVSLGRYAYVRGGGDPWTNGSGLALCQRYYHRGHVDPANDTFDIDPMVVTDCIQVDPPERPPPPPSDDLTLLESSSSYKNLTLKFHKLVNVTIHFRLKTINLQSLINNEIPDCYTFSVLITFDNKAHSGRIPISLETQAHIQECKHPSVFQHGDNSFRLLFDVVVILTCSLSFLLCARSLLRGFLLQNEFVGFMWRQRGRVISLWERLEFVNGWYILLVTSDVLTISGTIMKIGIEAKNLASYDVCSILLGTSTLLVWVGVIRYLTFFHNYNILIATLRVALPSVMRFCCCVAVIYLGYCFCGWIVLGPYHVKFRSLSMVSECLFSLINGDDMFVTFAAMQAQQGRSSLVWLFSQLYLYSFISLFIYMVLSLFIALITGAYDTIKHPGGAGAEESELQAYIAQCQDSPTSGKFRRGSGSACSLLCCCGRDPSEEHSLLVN
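Agonist activity was taken from a 110 s kinetic Ca2+ dye read on the FDSS after pinning compounds onto TRPML1-DL cells. The cells were seeded at 1,500/well with Tet inducer, incubated about 16 h, then dye-loaded at room temperature.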
DRD3 antagonist = antagonists of human D3 dopamine receptor. 360,000 tested, 2.5% active. max response, negative = inhibition, %. P35462. D3R cells, DiscoveRx beta-arrestin luminescence, antagonist mode; active compounds read low; in the data active = max response below about -50%; inconclusive = no clear call, values can overlap the other calls; note: % is set by controls: 0 for no effect and ±100 for the full control effect
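Cells plated overnight at 1500 cells/well, then exposed to library compounds with dopamine controls for 90 minutes at 37 degrees C. DiscoveRx reagent added for 30–60 minutes at room temperature; luminescence read, quantitative HTS format.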
TRPML1 inh = blocks the human TRPML1 channel; AID 624415; activity change, negative = inhibition, % (concentration not given with the values); 390,000 tested, 0.02% active; TRPML1-inducible cells, Ca2+ dye fluorescence, FDSS; active compounds read low; inhibition of EC80 agonist-evoked calcium signal; in the data active = activity change below about -50%; inconclusive = between about -30% and that limit;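 note: stimulus is agonist 54-4 at its EC80 concentration; % is set by controls: 0 for no effect and ±100 for the full control effect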
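TRPML1-DL cells, Tet-induced overnight (~16 h, 37 °C) at 1,500 cells/well, were loaded with Ca8 no-wash dye plus quencher for 45-90 min at room temperature. Compounds were pinned during FDSS kinetic reading; agonist 54-4 at EC80 (4 uM final) then added.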
DRD3 agonist = activates the human D3 dopamine receptor. P35462. D3R DiscoveRx beta-arrestin cells, luminescence, 90 min. max activation, %. 410,000 tested, 0.58% active. AID 652048; in the data active = max activation above about 30%; note: 0% is about no effect
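Agonist-mode cell screen: cells plated at 1500/well and incubated overnight at 37 °C, then exposed to library compounds for 90 min at 37 °C. Detection reagent was added for 30–60 min at room temperature, and luminescence was read.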
* hit, by the source's call; ? = inconclusive; · = not tested or not shown; ! = a repeat was not active. In the library only some 2.9% were active in any assay of this set; here they are far more common.

SMILES	TRPML1 agonist	DRD3 antagonist	TRPML1 inh	DRD3 agonist
CCCc1nnc(SCC(=O)N2CCCC(C)C2)n1CCCOC (stereo not given)	3	12	-8	1
C(=Nc1ccc(/C=C/c2ccnc3ccccc23)cc1)c1ccc2c(c1)OCO2	2	·	·	·
CC(=O)N1SC(N)=NC1c1ccccc1 (stereo not given)	-1	-4	-8	2
CC(=O)Nc1ccc(/C=C/c2ccncc2)cc1	-1	·	·	·
Cc1cccc(N2CCN(C(=O)c3cc4c(=O)[nH]c5ccc(C)cc5c4s3)CC2C)c1 (stereo not given)	2	·	-19	-6
C/C1=C2N=C(/C=C3N=C(/C(C)=C4\[N-][C@@](C)([C@@H]5N=C1[C@](C)(CCC(=O)NCC(C)OP(=O)(O)O[C@H]1[C@@H](O)[C@@H](n6cnc7cc(C)c(C)cc76)O[C@@H]1CO)[C@H]5CC(N)=O)[C@@](C)(CC(N)=O)[C@@H]4CCC(N)=O)[C@@](C)(CC(N)=O)[C@@H]\3CCC(N)=O)C(C)(C)[C@@H]/2CCC(N)=O.CC(=O)O.[Co] (stereo not given in full)	·	·	·	-24
Cc1ccc(-c2nn(CC(=O)Nc3cccc(C(F)(F)F)c3)c(=O)c3ccccc23)cc1	1	·	-9	6
COc1ccc(C(=O)Nc2cc3c(cc2N2CCCC2)n(C)c(=O)c(=O)n3C)cc1OC	0	·	3	1
O=C1Nc2ccc(F)cc2C12Nc1ccccc1-c1nnc(SCc3ccccc3F)nc1O2 (stereo not given)	0	-51*	-8	-28
CCOc1cccc2sc(NC(=O)c3ccc(S(=O)(=O)N4CCCCC4C)cc3)nc12 (stereo not given)	2	·	3	-11
Cn1c(CN2CCCCC2)c(C#N)c2ccccc21	0	-78*	7	-65
OC(COc1c(F)cc(Br)cc1F)CN1CCc2ccccc2C1 (stereo not given)	·	-111*	·	-21
Oc1cccc2ccc(/C=C/c3ccccc3Br)nc12	1	-114*	6	-40
CC1CCc2c(sc(NC(=O)c3cc(-c4cccc(Cl)c4)on3)c2C(N)=O)C1 (stereo not given)	0	·	-15	-10
CCN(c1ccccc1C)S(=O)(=O)c1nnc(NC(=O)c2ccc(OC)c(OC)c2)s1	2	·	-29	-25
Cc1ccc(-c2c3c(=O)n(C)c(=O)n(C)c3cn2N2CCOCC2)cc1	-1	-51*	4	3
CCc1cccc(NC(=O)c2ccc(CNS(=O)(=O)c3ccc4c(c3)C(C)(C)C(=O)N4C)cc2)c1	0	·	2	13
COc1ccccc1CC(O)CC1c2c(cc3c(c2OC)OCO3)CCN1C (stereo not given)	0	-4	23	-1
CCOC(=O)Nc1ccc(/C=C/c2ccnc3ccccc23)cc1	0	·	·	·
N#Cc1nc(-c2ccc(OCc3ccc(Cl)cc3)cc2)oc1N1CCCC1	0	·	·	·
CN(C)C(CNC(=O)c1cccc(S(=O)(=O)N2CCN(c3ccc(F)cc3)CC2)c1)c1ccccc1 (stereo not given)	2	-81*	27	-16
CCOC(=O)N1CCC(=C2c3ccc(Cl)cc3CCc3cccnc32)CC1	2	126	-2	52*!
CC(=O)Nc1ccc(N2C(=O)c3cccc4c(O)ccc(c34)C2=O)cc1	72*	59	-6	7
COc1cc2c(cc1OC)CN(CCC(=O)c1ccc(Br)cc1)CC2	0	-53*	-11	-18
CN(C)CCC(=O)c1ccc2c(c1)OCO2	3	-61*	0	-2
SMILES	TRPML1 agonist	DRD3 antagonist	TRPML1 inh	DRD3 agonist
O=C(NC1CCCC1)c1cccc(NC(=O)c2ccco2)c1	60*	17	-22	-1
COc1cc(C)c2ccccc2n1	-1	·	·	·
O=c1cc(C(F)(F)F)[nH]c2ccc(OC(F)(F)F)cc12	1	30	-15	33*
c1ccc(-c2nc(SCC3CCCCO3)n[nH]2)cc1 (stereo not given)	-1	·	·	·
Cc1nn(CC(=O)N2CCN(c3ccccc3)CC2)c(=O)c2cc3cc(F)ccc3n12	-1	·	18	6
COc1ccc(CCNC2CCC(c3ccccc3)CC2)cc1 (stereo not given)	3	-65*	-15	-8
O=S(=O)(c1ccc(OCC(O)CN2CCc3ccccc3C2)cc1)N1CCOCC1 (stereo not given)	0	-57*	-12	4
Cc1c(CN2CCN(c3cccc(C(F)(F)F)c3)CC2)c(=O)n(-c2ccccc2)n1C	0	-76*	-25	3
O=[N+]([O-])c1ccc(O)c(N=Cc2sc3ccccc3c2O)c1	7	-83*	11	-26
CN1CCc2c(sc3c2C(=O)NC(c2cn(Cc4ccccc4)c4ccccc24)N3)C1 (stereo not given)	0	-75*	8	-11
CC(C)Oc1ccc(C(=O)N/N=C/c2ccc(-c3ccc(S(=O)(=O)Nc4ncccn4)cc3)o2)cc1	0	-55*	30	5
O=C(N/N=C/c1ccccn1)c1cc([N+](=O)[O-])cc([N+](=O)[O-])c1	0	-78*	27	-13
CCOC(=O)c1c(C)[nH]c(C)c1S(=O)(=O)N1CCC(C(=O)Nc2ccc(F)cc2F)CC1	0	·	2	3
COc1ccc2[nH]c(C(O)C(O)c3nc4c(OC)c(OC)ccc4[nH]3)nc2c1OC (stereo not given)	-1	·	·	·
CCOC(=O)C1CCN(CCC(=O)Nc2ccc(Br)cc2)CC1	4	4	-4	-13
C#CCNC(=O)C[C@@H]1C[C@@]2(C(=O)OCC)CCCC=C2N(Cc2ccc3c(c2)OCO3)C1=O	63*	3	·	-9
O=C1Nc2ccc(Cl)cc2C12Nc1ccccc1-c1nnc(SCc3ccccc3F)nc1O2 (stereo not given)	-1	-8	-3	3
COc1cccc(OCCCCN2CCCCC2)c1	3	-83*	-1	-33
C[C@@H]1[C@H](c2ccccc2)OCCS(=O)(=O)N1Cc1ccccc1Br	0	·	·	·
c1ccc(Cc2noc(CN3CCN(CCOc4ccccc4)CC3)n2)cc1	0	-53*	-9	16
Cc1cc(N2CCOCC2)nc(NCc2ccccc2)n1	80*	23	-7	-4
COc1ccc(-c2cnc3c(NC(C)=O)cc(-c4ccc(C(=O)NC5CC5)cc4)cn23)cc1OC	-1	226	·	36*
O=C(CCC(=O)N1CCN(c2ccc(F)cc2)CC1)c1ccccc1	-1	-10	4	0
O=C(O)c1ccc(S(=O)(=O)c2ccc3c(c2)C(=O)N(NC(=O)c2ccccc2)C3=O)cc1	1	0	-11	-1
CCCCCCC1CC(CCc2nc(=S)[nH][nH]2)C(=O)O1 (stereo not given)	0	-13	4	-2
SMILES	TRPML1 agonist	DRD3 antagonist	TRPML1 inh	DRD3 agonist
COc1cccc(S(=O)(=O)N2CCN(c3nc(-c4cccs4)nc4ccccc34)CC2)c1	0	·	·	·
CC(C)CNC(=O)CSc1nc2scc(-c3ccccc3)c2c(=O)[nH]1	0	15	5	48*
CCCNC(=S)NC1CC2CCC(C1)N2Cc1ccccc1 (stereo not given)	0	-147*	5	-25
CCn1cc2nc(SCC(=O)Nc3cc(OC)cc(OC)c3)n(Cc3ccc(Cl)cc3)c(=O)c2n1	1	·	19	-8
Cc1ccc(C(OCCN(C)C)c2cccc(C(F)(F)F)c2)cc1 (stereo not given)	1	-76*	0	-11
O=C(Nc1cccc(C(F)(F)F)c1)c1cc(-c2cccs2)on1	2	-65*	14	-67
CN(C)CCCNc1oc(-c2ccccc2Cl)nc1S(=O)(=O)c1ccc(F)cc1	0	-61*	-10	-23
O=C(CN1CCCC1)Nc1ccc2c(c1)CCC2	-1	-23	11	-10
Cc1ccc(NC(=O)Cc2csc(-c3ccccc3)n2)cc1F	2	2	-5	5
C=C1CC2C(=O)N(Cc3cc(OC)ccc3OC)C(C(=O)OCC)C1N2C (stereo not given)	0	·	-11	·
